# Measurements: PubChem BioAssay (NCATS)
# Results filed as inconclusive are left out. Active and inactive are the calls of the source. The call rests on the fitted dose curve; in most records, active means well fitted curve in the direction sought with a large enough effect in the signal ratio (not every such curve was filed as active); inconclusive means small, poorly fitted or top-dose-only effect, or effect the other way, or a change in a side signal; inactive means no such curve, though single readings can be large or run the other way; the % refers to the signal ratio.
# Molecular target: Tyrosine-protein phosphatase non-receptor type substrate 1 (Homo sapiens) + Leukocyte surface antigen CD47 (Homo sapiens) (UniProt P78324+Q08722)
# Experiment: CD47-SIRPalpha protein protein interaction - HTRF assay qHTS validation (AID 1347058)
# Details: TR-FRET HTRF CD47-His / biotin-SIRPalpha binding, ratio 665/615; series mostly up to 38.3 µM
# Text: SIRPalpha is a myeloid cell expressed immunomodulatory receptor that binds the tumor expressed immune checkpoint CD47. Therapeutic disruption of this interaction leads to immune-mediated tumor rejection. This assay was used to quantitate CD47-SIRPalpha binding biochemically and evaluate chemical libraries for novel CD47-SIRPalpha inhibitors. To recapitulate the biological interaction of CD47 and SIRPalpha, we designed expression constructs to produce their recombinant, soluble, extracellular interaction domains. CD47 was produced with an N-terminal 6His tag. SIRPalpha was produced with an N-terminal Avi-Tag for site-specific biotin incorporation. The CD47-SIRPalpha interaction was measured by TR-FRET using affinity tag linked reagents (anti-6His-Eu donor and streptavidin-XL665 acceptor). SIRPalpha without biotin incorporation was used as a positive control inhibitor.
# SEQUENCE No. (e.g., 1, 2, 3, etc.); […] (e.g., Cells, Incubation, Reagent, etc.); VALUE and DESCRIPTION.
# 1a. Reagent. 3 uL CD47-His (12.5 nM) and Anti-His Eu Donor reagent (0.7 nM) added to respective wells in Assay buffer; white/solid bottom high base, med bind 1536-well plates (Greiner 789075)
# 1b. Reagent. 2 uL Assay buffer negative control for background fluorescence
# 2. Reagent. 23 nL library compounds (7-pt, 1:4 intraplate titration series) or DMSO control transferred by Pin Tool
# 3. Centrifuge. Centrifuge plate for 30 s at 1000 RPM
# 4. Incubation.#Incubate reagents at room temperature for 30 min, protected from light
# 5. Reagent. 2 uL SIRPalpha-biotin (100 nM) in Assay buffer
# 6. Incubation.#Incubate reagents at room temperature for 30 min, protected from light
# 7. Reagent. 1 uL SAV-XL665 (85 nM) acceptor reagent added to respective wells
# 8. Centrifuge. Centrifuge plate for 30 s at 1000 RPM
# 9. Incubation. Incubate reagents at room temperature for 30 min, protected from light
# 10. Detector. Measure Top TR-FRET on EnVision (Eu/APC filter set); calculate ratio Ch1/Ch2
# 1. Assay buffer composition.#Phosphate buffered saline (PBS; 10 mM Phosphate, 137 mM NaCl, and 2.7 mM KCl; pH 7.4), 0.05% IGEPAL CA-630
# 2. 23nL of […] library compounds (7 plates) or DMSO vehicle control transferred to 9 Greiner white/solid bottom high base, TC plates in 7 interplate 1:5 titrations (see Yasgar, A. et al. 2008) with Pintool. Two of the 9 plates are DMSO-only in compound field at beginning and end of compound library-treated plates.
# 10. Detector settings#Mirror = LANCE/DELFIA Dual Enh; Ex. Filter = UV2[TRF] 320; Em. Filter = APC 665; 2nd Em. Filter = Europium 615; Measurement h = 6.5; Ex. light (%) = 100; Delay = […]; Window t = 100 us; No. Seq. windows = 1; Time between flashes = 2000us; No. of flashes = 100; No. of flashes for 2nd detector = 100; Calculation: "Ratio Ch1/Ch2"
# Sequence of Tyrosine-protein phosphatase non-receptor type substrate 1 (Homo sapiens) + Leukocyte surface antigen CD47 (Homo sapiens) (P78324 whole entry, looked up): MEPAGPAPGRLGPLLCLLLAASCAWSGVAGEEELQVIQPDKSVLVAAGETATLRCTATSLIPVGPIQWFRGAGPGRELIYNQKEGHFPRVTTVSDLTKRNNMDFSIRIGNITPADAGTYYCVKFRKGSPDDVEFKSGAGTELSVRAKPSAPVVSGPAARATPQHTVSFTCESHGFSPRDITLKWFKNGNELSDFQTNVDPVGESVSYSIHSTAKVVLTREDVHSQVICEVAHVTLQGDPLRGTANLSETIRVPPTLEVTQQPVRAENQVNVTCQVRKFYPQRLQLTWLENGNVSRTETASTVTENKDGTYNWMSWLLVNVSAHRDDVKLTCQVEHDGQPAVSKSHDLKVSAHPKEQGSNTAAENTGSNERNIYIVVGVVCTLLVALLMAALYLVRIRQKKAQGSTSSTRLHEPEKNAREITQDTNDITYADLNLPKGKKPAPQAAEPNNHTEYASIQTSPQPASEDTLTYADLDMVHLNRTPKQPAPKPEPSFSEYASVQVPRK
# Sequence of Tyrosine-protein phosphatase non-receptor type substrate 1 (Homo sapiens) + Leukocyte surface antigen CD47 (Homo sapiens) (Q08722 whole entry, looked up): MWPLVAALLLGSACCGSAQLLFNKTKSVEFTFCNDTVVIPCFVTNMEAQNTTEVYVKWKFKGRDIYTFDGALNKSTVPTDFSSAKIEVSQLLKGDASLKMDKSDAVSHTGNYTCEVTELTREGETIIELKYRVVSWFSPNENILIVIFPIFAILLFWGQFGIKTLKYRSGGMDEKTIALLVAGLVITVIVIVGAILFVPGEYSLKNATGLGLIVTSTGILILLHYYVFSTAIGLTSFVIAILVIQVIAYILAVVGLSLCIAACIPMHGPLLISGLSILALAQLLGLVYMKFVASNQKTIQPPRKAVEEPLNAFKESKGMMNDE
row,Compound,outcome
1,Clc1ccc2c(c1)N=C(N1CCNCC1)c1ccccc1N2,inactive
2,CC(C)N(CCC(=O)c1ccc2ccccc2c1)Cc1ccccc1,inactive
3,NC(N)=NCCCCN=C(N)N,inactive
4,N[C@@H](Cn1ccc(=O)c(O)c1)C(=O)O,inactive
5,Cc1nn(-c2ccccc2)c(C)c1/C=N/N1CCN(Cc2ccccc2)CC1,inactive
6,C[N+](C)(C)CCO,inactive
7,COC(=O)C1=CO[C@@H](O)[C@@H]2C(CO)=CC[C@H]12,inactive
8,CCN(CC)CCNC(=O)c1ccc(NS(C)(=O)=O)cc1,inactive
9,Brc1ccc([C@H]2CN3CCSC3=N2)cc1,inactive
10,Nc1ncnc2n[nH]c(Nc3ccc(F)cc3)c12,inactive
11,COc1ccccc1N1CCN(CCN2C(=O)CC3(CCCC3)CC2=O)CC1,inactive
